Data from PubChem BioAssay (Tox21).
The source made the active and inactive calls. A call without a number means that no potency is given here. Calls come from the whole dose curve; as a rule, active = well fitted activation curve with a large enough effect in the repeat runs; inconclusive = weak or mixed curves; inactive = flat fitted curve, though single readings scatter.

The compounds below were run against Androgen receptor (Homo sapiens) (UniProt P10275) (assay: qHTS assay to identify small molecule agonists of the androgen receptor (AR) signaling pathway using the MDA cell line (AID 743040; note: nearly all actives have a fitted effect of over 20% in size)). Details: MDA-kb2 AR-luc cells, MMTV luciferase, 16 h; series mostly up to 70.3 µM.
Description: National Center for Advancing Translational Sciences [NCATS]
NIH Chemical Genomics Center [NCGC]
U.S. Environmental Protection Agency [EPA]
National Institutes of Environmental Health Sciences [NIEHS]
National Toxicology Program [NTP]
U.S. Food and Drug Administration [FDA]
Androgen receptor (AR), a nuclear hormone receptor, plays a critical role in AR-dependent prostate cancer and other androgen related diseases. Endocrine disrupting chemicals (EDCs) and their interactions with steroid hormone receptors like AR may cause disruption of normal endocrine function as well as interfere with metabolic homeostasis, reproduction, developmental and behavioral functions. To identify the compounds that activate AR signaling, MDA-kb2 AR-luc cell line (from ATCC, deposited by Wilson et al.) was used to screen the Tox21 10K compound library. MDA-kb2 AR-luc cell line is human breast carcinoma cell line that was stably transfected with a luciferase reporter gene under control of the MMTV promoter containing response elements for both androgen receptor (AR) and glucocorticoid receptor (GR).
Tox21 Assay Protocol Summary:
MDA-kb2 AR-luc cells were dispensed at 3,000 cells/5 uL/well of culture medium into white wall/solid-bottom 1536-well plates using a Multidrop Combi (ThermoFisher Scientific, Waltham, MA) dispenser. After the assay plates were incubated at 37C and 0% CO2 for 5 h, 23 nL of compounds dissolved in DMSO, positive controls or DMSO only was transferred to the assay plate by a Pintool station (Kalypsys, San Diego, CA). The plates were incubated at 37C and 0% CO2 for 16 h. Then 4 uL of ONE-Glo reagent (Promega, Madison, WI) was added to each plate using a Bioraptr Flying Reagent Dispenser (FRD) workstation (Beckman Coulter, Indianapolis, IN, USA) and luminescence was quantified on a ViewLux (PerkinElmer, Shelton, CT) plate reader after 30 min incubation at room temperature.

Androgen receptor (Homo sapiens), sequence (P10275 whole entry, looked up): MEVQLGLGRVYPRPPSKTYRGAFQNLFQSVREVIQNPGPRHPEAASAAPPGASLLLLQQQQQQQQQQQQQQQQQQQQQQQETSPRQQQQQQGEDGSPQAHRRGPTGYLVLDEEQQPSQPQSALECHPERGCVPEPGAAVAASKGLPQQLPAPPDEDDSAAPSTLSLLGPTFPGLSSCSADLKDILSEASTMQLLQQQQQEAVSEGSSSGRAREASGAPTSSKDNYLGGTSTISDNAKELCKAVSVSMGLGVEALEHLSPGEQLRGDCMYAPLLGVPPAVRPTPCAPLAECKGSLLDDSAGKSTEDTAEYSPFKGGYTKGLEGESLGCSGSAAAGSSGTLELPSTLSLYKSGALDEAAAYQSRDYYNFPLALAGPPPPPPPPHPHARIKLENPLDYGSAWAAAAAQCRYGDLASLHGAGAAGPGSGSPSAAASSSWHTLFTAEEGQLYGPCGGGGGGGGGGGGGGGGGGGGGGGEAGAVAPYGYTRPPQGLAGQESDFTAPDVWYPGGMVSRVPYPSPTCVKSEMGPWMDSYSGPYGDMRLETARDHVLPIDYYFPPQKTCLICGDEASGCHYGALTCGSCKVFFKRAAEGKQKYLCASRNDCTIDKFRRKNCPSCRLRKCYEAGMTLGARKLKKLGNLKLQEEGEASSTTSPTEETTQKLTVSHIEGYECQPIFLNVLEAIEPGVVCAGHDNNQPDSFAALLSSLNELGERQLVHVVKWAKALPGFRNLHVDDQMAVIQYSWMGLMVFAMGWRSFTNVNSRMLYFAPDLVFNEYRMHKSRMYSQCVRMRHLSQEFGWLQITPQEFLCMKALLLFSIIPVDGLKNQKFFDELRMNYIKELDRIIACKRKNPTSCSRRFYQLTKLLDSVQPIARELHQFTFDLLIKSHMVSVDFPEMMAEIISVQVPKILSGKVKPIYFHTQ

**Q.** With C[C@]12CC[C@@H]3c4ccc(O)cc4C[C@@H](CCCCCCCCCS(=O)CCCC(F)(F)C(F)(F)F)[C@H]3[C@@H]1CC[C@@H]2O (some centres undefined) as the compound, how does the Potency read?
**A.** inactive

**Q.** Which Potency does the source give for CN(C)Cc1cc(CN(C)C)c(O)c(CN(C)C)c1 here?
**A.** inactive

**Q.** For COc1cc2c(c(OC)c1OC)-c1ccc(OC)c(=O)cc1[C@@H](NC(C)=O)CC2, which Potency is on record?
**A.** inactive

**Q.** Which Potency does the source give for COCCOCCOC here?
**A.** inactive

**Q.** For Cc1cccc(Nc2cc(Cl)nc(SCC(=O)O)n2)c1C, which Potency is on record?
**A.** inactive

**Q.** Which Potency does the source give for CCCCCCCCCCCCCC(=O)OC(C)C here?
**A.** inactive

**Q.** With O=c1c(-c2ccc(O)cc2)coc2cc(O)cc(O)c12 as the compound, how does the Potency read?
**A.** inactive

**Q.** NC(=O)OCC(COC(N)=O)c1ccccc1 was tested. Which Potency did it give?
**A.** inactive

**Q.** For COc1cc(C=O)ccc1O, which Potency is on record?
**A.** inactive

**Q.** O=C1OC(c2ccc(O)cc2)(c2ccc(O)cc2)c2ccccc21 was tested. Which Potency did it give?
**A.** inactive

**Q.** Which Potency does the source give for c1ccc2[nH]c(-c3cscn3)nc2c1 here?
**A.** inactive

**Q.** Which Potency does the source give for CC(O)COc1ccccc1 (centres undefined) here?
**A.** inactive

**Q.** With COCC(C)N (centres undefined) as the compound, how does the Potency read?
**A.** inactive

**Q.** How did the Potency turn out when COc1ccc(C(=O)c2ccccc2)c(O)c1 was run?
**A.** inactive

**Q.** CC(=O)Oc1ccccc1C(=O)O was tested. Which Potency did it give?
**A.** inactive

**Q.** Which Potency does the source give for CC(=O)c1ccc(S(=O)(=O)NC(=O)NC2CCCCC2)cc1 here?
**A.** inactive

**Q.** NCCNc1cccc2ccccc12 was tested. Which Potency did it give?
**A.** inactive

**Q.** Which Potency does the source give for Cc1cccc(C)c1O here?
**A.** inactive

**Q.** For COc1ccc(O)cc1, which Potency is on record?
**A.** inactive
